Among the data in the supplement of paper PMC10681739 are ETS1 binding intensity and RUNX1 binding intensity values, retold here.

Assay [1] deals with T1, ETS1 (UniProt P14921).
T1 sequence: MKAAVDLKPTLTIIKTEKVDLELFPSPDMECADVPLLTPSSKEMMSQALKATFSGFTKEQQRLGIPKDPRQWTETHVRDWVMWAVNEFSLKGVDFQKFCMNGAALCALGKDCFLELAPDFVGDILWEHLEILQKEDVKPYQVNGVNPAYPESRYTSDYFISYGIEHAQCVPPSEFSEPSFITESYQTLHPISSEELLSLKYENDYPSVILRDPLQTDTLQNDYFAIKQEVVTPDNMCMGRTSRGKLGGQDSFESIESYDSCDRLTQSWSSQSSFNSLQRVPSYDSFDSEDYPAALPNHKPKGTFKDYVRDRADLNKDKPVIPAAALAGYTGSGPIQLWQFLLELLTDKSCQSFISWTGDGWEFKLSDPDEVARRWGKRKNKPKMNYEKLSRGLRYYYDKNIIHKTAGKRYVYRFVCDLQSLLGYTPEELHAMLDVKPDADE
Kind of assay: ETS1 binding intensity (PBM fluorescence), ETS1 alone (arbitrary fluorescence units); higher = stronger binding. The conditions noted are these: ETS1 concentration 1 nM; RUNX1 concentration 0 nM.

Assay [2] addresses RUNX1 (UniProt Q01196). Kind of assay: RUNX1 binding intensity (PBM fluorescence), RUNX1 alone (arbitrary fluorescence units); higher = stronger binding. The note with it: RUNX1 concentration 2 nM; ETS1 concentration 0 nM. How it is done:
(§1)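 Cooperative gcPBM on 36-bp genomic probes with neighbouring ETS1 and RUNX1 sites. Recombinant human RUNX1 (2 nM) was incubated alone or with ETS1 (25 nM) and detected with anti-RUNX1 antibody plus Alexa488 secondary. Values are medians over 4 replicate spots; the RUNX1+ETS1 data were normalised to the RUNX1-only data. The probes sit in constant array flanks that are not printed.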

In assay [3] the target is T1, ETS1. Kind of assay: ETS1 binding intensity (PBM fluorescence) in presence of RUNX1, normalised to ETS1-only experiment (arbitrary fluorescence units); higher = stronger binding. The conditions noted are these: ETS1 concentration 1 nM; RUNX1 concentration 25 nM.
Assay [4] has as its target RUNX1 (UniProt Q01196). Kind of assay: RUNX1 binding intensity (PBM fluorescence) in presence of ETS1, normalised to RUNX1-only experiment (arbitrary fluorescence units); higher = stronger binding. The note with it: RUNX1 concentration 2 nM; ETS1 concentration 25 nM. Here is the method:
as §1
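For RUNX1 binding intensity (PBM fluorescence) in presence of ETS1, normalised to RUNX1-only experiment in this document: Full-length recombinant human ETS1 or RUNX1 bound to double-stranded 36-bp genomic probes on microarrays, detected by protein-specific primary antibody and Alexa488 secondary, spot fluorescence as median of four replicate spots.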
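For RUNX1 binding intensity (PBM fluorescence), RUNX1 alone in this document: Full-length recombinant human RUNX1 bound to double-stranded 36-bp genomic probes on a high-density microarray, scored as Alexa488 fluorescence per spot via anti-RUNX1 antibody, median of four replicate spots.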

Chain of RUNX1 (Q01196 whole entry): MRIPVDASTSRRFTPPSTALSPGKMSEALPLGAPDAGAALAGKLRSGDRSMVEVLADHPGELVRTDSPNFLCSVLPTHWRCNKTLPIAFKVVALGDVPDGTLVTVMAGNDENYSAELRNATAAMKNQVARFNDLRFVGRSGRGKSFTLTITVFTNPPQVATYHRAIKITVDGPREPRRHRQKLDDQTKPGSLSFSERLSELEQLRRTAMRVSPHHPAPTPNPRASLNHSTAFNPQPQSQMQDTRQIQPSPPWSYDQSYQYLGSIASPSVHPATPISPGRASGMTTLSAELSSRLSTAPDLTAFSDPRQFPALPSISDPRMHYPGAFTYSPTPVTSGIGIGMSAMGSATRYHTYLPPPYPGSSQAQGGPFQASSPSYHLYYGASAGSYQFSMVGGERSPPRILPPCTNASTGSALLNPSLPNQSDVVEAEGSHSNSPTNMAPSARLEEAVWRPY

Consider CCGCCCTAGAGCAGGAAATAGCGGTCAGCGCCAGCT, for which the ETS1 binding intensity with ETS1 [1] amounted to 2740; in the assay with ETS1 [3], 7280. Further, the RUNX1 binding intensity with RUNX1 [2] is 857; with RUNX1 [4], 1980.
Taken in the same sequence, the figures for AGAAGCTGCACCCGGAAATGAAACCACCAGGACCTC were 4630, 9310, 887 and 1380.
In the case of GGTCCGGAAACGATTCTGGACCTGCGGGTATATCCA, the values for the ETS1 binding intensity with ETS1 [1] and with ETS1 [3] were 1050 and 1350, respectively. Also, the results for the RUNX1 binding intensity with RUNX1 [2] and in the assay with RUNX1 [4] were 776 and 1070, respectively.
Taken in the same sequence, the figures for GAGACTTTCGCTTCCGGCTGCCGCAGGCGCTTCGCT were 1830, 1700, 710 and 1550.
With AGCCTTAATTACCCGGAAGTGCGGTCCCAGGGACTT, the ETS1 binding intensity with ETS1 [1] is 8970; in the assay with ETS1 [3], 12200. The figures for the RUNX1 binding intensity in the assay with RUNX1 [2] and with RUNX1 [4] were 768 and 1710, respectively.
The like results for GAAGCCCAACAGGATGCCGAGTAACCACCCACTGAA were, in that order, 1040, 1120, 822 and 924.
Taken in the same sequence, the figures for AGAGTCTTTTTTCCTGAGCGTTTGCGGTTTTGACTT were 430, 1690, 10500 and 19500.
Taken in the same sequence, the figures for CTGAAAAACCGGAAGTGGGTGGTTTGAAACGTAAAT were 18000, 20800, 776 and 4130.
Regarding GCCGGTGAGGGCGGAAGTGGTAAGACTGACGTGTCC, the ETS1 binding intensity with ETS1 [1] was found to be 6840; in the assay with ETS1 [3] it was 8740. Further, the RUNX1 binding intensity was determined as 709 with RUNX1 [2] and 2490 with RUNX1 [4].
The like results for TCAGAGACTTCCGCTCAGCAGCAGCTGCGGCCAGGC were, in that order, 966, 1330, 671 and 1850.
Taken in the same sequence, the figures for GGGTCCTTCCGGGTTTTGTGTCGAATCTGCGGCGGC were 486, 395, 784 and 1720.
Regarding TTTGAGCGGGCAGGATGTGGTGACAATGATACTGCA, the values for the ETS1 binding intensity with ETS1 [1] and in the assay with ETS1 [3] were 4280 and 8140, respectively. The RUNX1 binding intensity with RUNX1 [2] is 750; in the assay with RUNX1 [4], 2370.
The like results for CGACAGAGGACACTTCCTTTTGCGGGTGGCGGCGAA were, in that order, 550, 1170, 697 and 1460.
Consider CCGGTCCTGACCGGAAGCGGTAACCGTCACTCCTTC, for which the values for the ETS1 binding intensity in the assay with ETS1 [1] and with ETS1 [3] were 21100 and 29000, respectively. The RUNX1 binding intensity in the assay with RUNX1 [2] amounted to 703; in the assay with RUNX1 [4] it was 7940.
